# Data reported in PubChem BioAssay.
# Values without a mark were called inactive. The list shows a part of the results. Calls of active or inactive are those of the source.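 How the source made its calls, unless noted: active means inhibition above the hit cutoff set in the earlier primary screen (cut at about 27% in these data); inactive means the rest.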
# Tests used:
# [1] = molecular target: Bcl-2-like protein 1 (Homo sapiens) (UniProt Q07817); assay: Bcl-xL BH3-peptide displacement, hit confirmation – biochemical, fluorescence polarization, counter-screen for MCL1 inhibitor project (AID 2166;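 active means inhibition above a cutoff equal to the mean inhibition of all tested compounds plus 3 SD, cut at about 30% in these data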); conditions: GST-Bcl-xL / FITC-Bim BH3 peptide FP binding; at 10.9 µM; active compounds read high
# [2] = molecular target: Induced myeloid leukemia cell differentiation protein Mcl-1 (Homo sapiens) (UniProt Q07820); assay: MCL1-BIM peptide interaction disruptors – biochemical, fluorescence polarization, triplicate, confirmation (AID 2168;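 active means inhibition above the average of all tested compounds plus 3 SD, cut at about 40% in these data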;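 further: 0% = DMSO wells and 100% = unlabeled Bim-BH3 control peptide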); conditions: GST-MCL1 / FITC-Bim-BH3 fluorescence polarization; at 10.9 µM; active compounds read high
# [3] = molecular target: Protein-arginine deiminase type-4 (Homo sapiens) (UniProt Q9UM07); assay: protein arginine deiminase 4 blockade, retest – biochemical, fluorescence polarization, confirmation (AID 488796;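 active means mean inhibition across replicates above the hit cutoff set by the earlier primary screen, cut at about 15% in these data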;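 further: inhibitors block active-site labeling by the probe so polarization falls; 0% = PAD4 with probe and DMSO and 100% = probe without PAD4 enzyme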); conditions: recombinant PAD4, RCA probe fluorescence polarization; at 6.36 µM; active compounds read high
# [4] = molecular target: Protein phosphatase methylesterase 1 (Homo sapiens) (UniProt Q9Y570); assay: human PME-1 methylesterase inhibition confirmation – biochemical, fluorescence polarization, FP-Rh probe, triplicate (AID 2171); conditions: recombinant PME-1, FP-Rh probe fluorescence polarization; at 5.9 µM; active compounds read high;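 further: 0% = enzyme with DMSO and 100% = wells lacking PME-1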
# [5] = BSA probe fluorescence interference – biochemical, TAMRA-labeled BSA, counter-screen for TCR-CD3 interaction inhibitor project (AID 652035; in the data active means inhibition above about 23%;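 further: 0% = buffer low control and 100% = reference high control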); conditions: TAMRA-labeled BSA probe fluorescence counterscreen; at 9.4 µM; active compounds read high
# [6] = system: T-cell receptor (TCR)-CD3 interaction, human; assay: blockers of TCR binding to CD3 – biochemical, fluorescence, TAMRA-labeled TCR probe, confirmation (AID 652036; in the data active means inhibition above about 19%); conditions: TAMRA-labeled TCR probe fluorescence binding assay; at 9.4 µM; active compounds read high
# [7] = molecular target: Nuclear receptor subfamily 5 group A member 2 (Homo sapiens) (UniProt O00482); assay: NR5A2 activity suppression in reporter cells – cell-based, luminescence, confirmation (AID 651613; in the data active means inhibition above about 42%;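 further: HEK293T cells co-transfected with LRH-1 and StAR promoter luciferase reporter; 0% = vehicle wells and 100% = parental cells lacking receptor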); conditions: cell-based LRH-1 luciferase reporter, inverse agonism; at 3.6 µM; active compounds read high
# [8] = molecular target: Steroidogenic factor 1 (Homo sapiens) (UniProt Q13285); assay: inverse agonism at SF1 nuclear receptor – cell-based, luminescence, high throughput, counter-screen for LRH-1 inverse agonist project (AID 651614; in the data active means inhibition above about 44%;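 further: cells cotransfected with StAR promoter reporter and SF1 expression vector; 0% = vehicle on cells with receptor and 100% = vehicle on cells lacking receptor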); conditions: cell-based SF1 luciferase reporter, at 3.6 µM, active compounds read high
# [9] = molecular target: Toll-like receptor 9 (Homo sapiens) (UniProt Q9NR96); assay: disruptors of TLR9 binding to MyD88 – cell-based, CHO, BLA complementation, fluorescence, triplicate, confirmation (AID 540250;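 active means mean inhibition across three repeats above about 21% taken from the earlier screen, limit read from the data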;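 further: blue over green emission ratio reports constitutive TLR9 MyD88 association via BLA complementation; 0% = DMSO vehicle wells and 100% = clavulanate BLA inhibitor wells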); conditions: CCF4 FRET ratio, at 4.98 µM, active compounds read high
# [10] = BLA reporter readout interference – cell-based, fluorescence, artefact control for TLR9-MyD88 binding inhibitor project (AID 540251;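 active means mean inhibition above a 50% cutoff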;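 further: counterscreen of TLR9-MyD88 hits on CMV-driven BLA in CHO-K1 cells; 0% = DMSO alone and 100% = clavulanate blocking BLA; higher means less blue over green ratio so more BLA blockade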); conditions: CHO-BLA cells, CCF4 FRET ratio, at 4.98 µM, active compounds read high
# [11] = CHO cell viability loss – luminescence, single concentration, cytotoxicity control for TLR9-MyD88 binding inhibitor project (AID 588336; in the data active means inhibition above about 11%); conditions: TLR9-MyD88 CHO cells cytotoxicity, at 4.98 µM, active compounds read high
# [12] = molecular target: Receptor-interacting serine/threonine-protein kinase 2 (Homo sapiens) (UniProt O43353); assay: inhibitors of RIPK2 association with NOD2 – fluorescence, CHO cells, BLA complementation, triplicate, confirmation (AID 624370;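 active means mean inhibition across replicates above a set limit taken from the earlier primary screen, cut at about 21% in these data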;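 further: 0% = DMSO-only wells and the high end = clavulanate BLA-blocked wells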); conditions: CCF4 FRET, at 4.98 µM, active compounds read high
# [13] = BLA reporter readout interference – cell-based, CHO-K1 CMV-bla, CCF4 FRET, fluorescence, artefact control for NOD2-RIPK2 interaction inhibitor project, confirmation (AID 624371;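 active means mean inhibition above the low-control mean inhibition plus three low-control SD, cut at about 11% in these data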;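 further: 0% = DMSO only wells and 100% = clavulanate high control wells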); conditions: CCF4 FRET ratio, counterscreen, at 4.98 µM, active compounds read high
# [14] = StAR promoter reporter inhibitors, counter-screen for LRH-1 inverse agonist project, cell-based, luminescence, high throughput (AID 651611; in the data active means inhibition above about 28%); conditions: StAR promoter luciferase reporter counterscreen, at 3.6 µM, active compounds read high
# [15] = compounds suppressing VP16-driven luciferase signal – cell-based, luminescence, high throughput, counter-screen for LRH-1 inverse agonist project (AID 651615; in the data active means inhibition above about 33%); conditions: Gal4-VP16 luciferase reporter cells, at 3.6 µM, active compounds read high
# Sequence of Bcl-2-like protein 1 (Homo sapiens) (Q07817 whole entry, looked up): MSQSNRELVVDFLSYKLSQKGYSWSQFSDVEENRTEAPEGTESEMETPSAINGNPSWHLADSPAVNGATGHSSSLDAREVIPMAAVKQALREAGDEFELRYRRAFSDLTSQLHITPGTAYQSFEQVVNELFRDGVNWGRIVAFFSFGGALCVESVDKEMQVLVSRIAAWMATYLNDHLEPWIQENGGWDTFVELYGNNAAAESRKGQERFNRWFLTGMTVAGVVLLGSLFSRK
# Sequence of Protein phosphatase methylesterase 1 (Homo sapiens) (Q9Y570 whole entry, looked up): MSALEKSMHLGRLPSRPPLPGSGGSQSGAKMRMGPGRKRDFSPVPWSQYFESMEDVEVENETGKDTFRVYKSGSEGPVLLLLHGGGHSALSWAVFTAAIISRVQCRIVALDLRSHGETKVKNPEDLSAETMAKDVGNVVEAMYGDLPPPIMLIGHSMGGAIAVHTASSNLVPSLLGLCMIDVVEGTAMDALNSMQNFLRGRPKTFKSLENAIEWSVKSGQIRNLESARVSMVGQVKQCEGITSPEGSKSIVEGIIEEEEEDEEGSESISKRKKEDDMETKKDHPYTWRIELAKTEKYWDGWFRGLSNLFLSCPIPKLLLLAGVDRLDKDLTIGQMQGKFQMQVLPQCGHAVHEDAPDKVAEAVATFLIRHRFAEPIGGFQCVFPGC
# Sequence of Induced myeloid leukemia cell differentiation protein Mcl-1 (Homo sapiens) (Q07820 whole entry, looked up): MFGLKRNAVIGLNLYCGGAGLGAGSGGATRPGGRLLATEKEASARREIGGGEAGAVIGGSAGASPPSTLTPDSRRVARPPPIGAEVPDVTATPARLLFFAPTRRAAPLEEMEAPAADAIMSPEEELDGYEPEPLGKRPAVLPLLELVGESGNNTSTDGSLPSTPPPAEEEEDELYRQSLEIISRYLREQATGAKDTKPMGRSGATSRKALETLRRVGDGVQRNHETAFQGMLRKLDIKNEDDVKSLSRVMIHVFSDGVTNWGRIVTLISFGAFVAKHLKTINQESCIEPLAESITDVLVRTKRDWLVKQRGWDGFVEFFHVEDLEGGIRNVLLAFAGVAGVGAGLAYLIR
# Sequence of Protein-arginine deiminase type-4 (Homo sapiens) (Q9UM07 whole entry, looked up): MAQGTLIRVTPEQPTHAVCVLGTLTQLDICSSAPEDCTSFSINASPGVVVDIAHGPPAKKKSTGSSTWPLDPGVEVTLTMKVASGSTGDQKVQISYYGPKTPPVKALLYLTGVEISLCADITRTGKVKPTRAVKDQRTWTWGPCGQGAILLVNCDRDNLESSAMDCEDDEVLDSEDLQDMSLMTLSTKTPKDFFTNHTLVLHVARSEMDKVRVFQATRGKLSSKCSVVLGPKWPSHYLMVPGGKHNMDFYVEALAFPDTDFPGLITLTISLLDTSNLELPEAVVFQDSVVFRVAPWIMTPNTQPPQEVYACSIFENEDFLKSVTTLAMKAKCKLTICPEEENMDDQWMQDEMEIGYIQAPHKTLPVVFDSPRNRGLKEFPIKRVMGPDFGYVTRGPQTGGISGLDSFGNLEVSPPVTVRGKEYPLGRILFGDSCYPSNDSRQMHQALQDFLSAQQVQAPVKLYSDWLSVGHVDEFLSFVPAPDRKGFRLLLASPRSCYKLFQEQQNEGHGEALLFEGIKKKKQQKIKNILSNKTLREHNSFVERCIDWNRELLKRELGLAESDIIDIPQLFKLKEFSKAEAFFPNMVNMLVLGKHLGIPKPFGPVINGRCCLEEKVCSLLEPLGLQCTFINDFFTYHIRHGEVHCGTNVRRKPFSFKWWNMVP
# Sequence of Nuclear receptor subfamily 5 group A member 2 (Homo sapiens) (O00482 whole entry, looked up): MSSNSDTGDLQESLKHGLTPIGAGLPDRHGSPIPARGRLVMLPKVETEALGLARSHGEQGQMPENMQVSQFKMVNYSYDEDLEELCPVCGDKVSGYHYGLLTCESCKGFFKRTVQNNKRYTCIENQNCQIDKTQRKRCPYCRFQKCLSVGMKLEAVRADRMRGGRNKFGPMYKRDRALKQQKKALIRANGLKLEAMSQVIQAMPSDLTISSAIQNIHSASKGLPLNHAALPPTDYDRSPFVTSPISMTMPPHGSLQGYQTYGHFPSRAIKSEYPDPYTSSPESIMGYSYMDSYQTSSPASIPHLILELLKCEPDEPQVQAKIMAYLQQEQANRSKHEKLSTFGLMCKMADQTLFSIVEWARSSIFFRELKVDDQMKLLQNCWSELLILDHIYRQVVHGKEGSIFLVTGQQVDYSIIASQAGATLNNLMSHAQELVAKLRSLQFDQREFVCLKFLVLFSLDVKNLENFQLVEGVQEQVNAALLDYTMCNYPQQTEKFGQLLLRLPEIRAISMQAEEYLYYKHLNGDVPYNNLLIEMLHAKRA
# Sequence of Steroidogenic factor 1 (Homo sapiens) (Q13285 whole entry, looked up): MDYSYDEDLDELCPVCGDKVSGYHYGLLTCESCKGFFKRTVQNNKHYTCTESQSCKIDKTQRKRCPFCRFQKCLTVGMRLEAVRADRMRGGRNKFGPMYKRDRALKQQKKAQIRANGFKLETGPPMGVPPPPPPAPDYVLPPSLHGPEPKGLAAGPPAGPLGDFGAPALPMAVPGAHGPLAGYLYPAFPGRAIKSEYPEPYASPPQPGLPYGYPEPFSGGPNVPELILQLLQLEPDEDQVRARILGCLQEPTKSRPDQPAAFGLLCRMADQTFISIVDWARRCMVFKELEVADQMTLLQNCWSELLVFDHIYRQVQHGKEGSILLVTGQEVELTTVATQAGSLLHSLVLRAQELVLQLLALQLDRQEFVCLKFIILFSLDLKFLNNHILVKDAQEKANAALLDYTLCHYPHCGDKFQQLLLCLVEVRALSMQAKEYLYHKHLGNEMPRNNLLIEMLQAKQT
# Sequence of Receptor-interacting serine/threonine-protein kinase 2 (Homo sapiens) (O43353 whole entry, looked up): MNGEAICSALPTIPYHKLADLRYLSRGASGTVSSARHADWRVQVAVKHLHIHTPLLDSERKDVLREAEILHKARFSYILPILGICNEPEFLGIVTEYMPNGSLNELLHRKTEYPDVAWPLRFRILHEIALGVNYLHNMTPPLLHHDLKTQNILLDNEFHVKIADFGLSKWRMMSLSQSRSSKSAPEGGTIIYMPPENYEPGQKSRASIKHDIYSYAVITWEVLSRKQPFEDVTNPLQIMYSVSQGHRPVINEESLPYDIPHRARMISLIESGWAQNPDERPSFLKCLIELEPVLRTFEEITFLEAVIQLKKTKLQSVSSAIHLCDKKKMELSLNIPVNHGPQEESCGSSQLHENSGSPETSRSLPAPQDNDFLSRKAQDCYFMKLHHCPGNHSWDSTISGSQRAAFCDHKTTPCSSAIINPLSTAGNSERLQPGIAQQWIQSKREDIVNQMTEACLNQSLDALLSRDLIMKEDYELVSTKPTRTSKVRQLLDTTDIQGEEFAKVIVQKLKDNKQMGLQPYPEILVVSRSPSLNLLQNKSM
# Sequence of Toll-like receptor 9 (Homo sapiens) (Q9NR96 whole entry, looked up): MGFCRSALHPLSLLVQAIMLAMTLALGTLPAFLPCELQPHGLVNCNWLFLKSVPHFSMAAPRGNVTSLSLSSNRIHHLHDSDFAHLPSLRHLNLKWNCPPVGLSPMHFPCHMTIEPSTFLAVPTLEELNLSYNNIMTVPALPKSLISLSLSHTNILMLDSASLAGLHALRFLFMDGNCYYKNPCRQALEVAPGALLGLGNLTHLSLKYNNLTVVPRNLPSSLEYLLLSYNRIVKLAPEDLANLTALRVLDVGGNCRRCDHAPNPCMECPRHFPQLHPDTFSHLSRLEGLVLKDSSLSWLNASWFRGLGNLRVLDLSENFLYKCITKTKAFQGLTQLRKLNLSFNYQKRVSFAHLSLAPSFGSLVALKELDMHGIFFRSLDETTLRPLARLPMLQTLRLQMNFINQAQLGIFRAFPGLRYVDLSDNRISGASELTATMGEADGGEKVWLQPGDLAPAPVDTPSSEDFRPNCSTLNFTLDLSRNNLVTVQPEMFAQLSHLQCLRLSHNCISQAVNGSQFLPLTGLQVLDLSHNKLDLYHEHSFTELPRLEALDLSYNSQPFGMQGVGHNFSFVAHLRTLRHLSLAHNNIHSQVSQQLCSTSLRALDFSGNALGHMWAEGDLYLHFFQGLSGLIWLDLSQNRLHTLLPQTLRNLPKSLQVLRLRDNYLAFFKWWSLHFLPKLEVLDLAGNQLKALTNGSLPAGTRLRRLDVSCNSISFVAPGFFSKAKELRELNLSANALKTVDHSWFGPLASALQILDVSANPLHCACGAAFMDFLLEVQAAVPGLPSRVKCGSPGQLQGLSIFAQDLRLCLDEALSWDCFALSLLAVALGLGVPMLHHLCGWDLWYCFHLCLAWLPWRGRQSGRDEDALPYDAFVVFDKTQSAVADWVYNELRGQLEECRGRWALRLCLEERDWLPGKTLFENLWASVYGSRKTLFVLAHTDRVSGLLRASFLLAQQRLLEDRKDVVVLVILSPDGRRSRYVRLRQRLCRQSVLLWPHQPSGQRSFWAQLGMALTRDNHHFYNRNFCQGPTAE
structure (smiles),measurement,setting,value
Cc1nn(Cc2ccccc2)c(C)c1CNC(=O)c1ccc(F)c(S(=O)(=O)N2CCOCC2)c1,inhibition,[1],9.04%
same,inhibition,[2],4.37%
same,inhibition,[3],3.62%
CC1Oc2ccccc2C=C1/C=N/Nc1ccc(C(=O)O)cc1 (stereo not given),inhibition,[4],34.8% (active)
CC12CCC(C(=O)N(NC(=O)c3ccccc3O)C1=O)C2(C)C (stereo not given),inhibition,[1],10.1%
same,inhibition,[2],41.1% (active)
same,inhibition,[5],23.1% (active)
same,inhibition,[6],30% (active)
CC[C@]1(O)C[C@@H]2CN(CCc3c([nH]c4ccccc34)[C@@](C(=O)OC)(c3cc4c(cc3OC)N(C)[C@H]3[C@@](O)(C(=O)OC)[C@H](OC(C)=O)[C@]5(CC)C=CCN6CC[C@]43[C@@H]65)C2)C1,inhibition,[1],27.1%
same,inhibition,[2],35.2%
same,inhibition,[7],42.5% (active)
same,inhibition,[8],61.2% (active)
Oc1ccc(/C=N/Nc2ccnc3cc(Cl)ccc23)c(O)c1O,inhibition,[4],51.8% (active)
COc1cc(/C=N/Nc2nc(-c3ccc(S(=O)(=O)N(C)C)cc3)cs2)ccc1O,inhibition,[4],19.7%
Nc1cccc2c1C(=O)N(Cc1nnc(-c3ccccc3Br)o1)C2=O,inhibition,[1],51.2% (active)
same,inhibition,[2],69% (active)
same,inhibition,[9],16.4%
same,inhibition,[10],19.9%
same,inhibition,[11],3.2%
same,inhibition,[12],37.4% (active)
same,inhibition,[13],41.6% (active)
CCOC(=O)c1sc(N/N=C/c2cc(Br)c(O)c(OC)c2)nc1C,inhibition,[4],21.6%
O=C(/C=C1\NC2(CCCC2)Cc2ccccc21)C(=O)N/N=C/c1ccc(O)c(O)c1,inhibition,[4],-18.9%
CCN1CC=C2C(C#N)=C(N)C(C#N)(C#N)[C@H](c3ccoc3)[C@H]2C1,inhibition,[1],97.5% (active)
same,inhibition,[2],114% (active)
same,inhibition,[3],10.3%
O=C(N/N=C/c1c[nH]c2ccccc12)c1sc2ccccc2c1Cl,inhibition,[4],21.7%
COc1ccc(Nc2nc(-c3cccnc3)nc3ccccc23)cn1,inhibition,[1],90.3% (active)
same,inhibition,[2],114% (active)
same,inhibition,[14],28.2% (active)
same,inhibition,[7],43.9% (active)
same,inhibition,[8],53.2% (active)
same,inhibition,[15],-10.3%
Cn1c2ccccc2c2cc(/C=N/NC(=O)c3ccc(N)cc3)ccc21,inhibition,[4],19.7%
O=S(=O)(Nc1nc2ccccc2nc1Nc1cccc(S(=O)(=O)N2CCCCC2)c1)c1ccccc1,inhibition,[4],34.9% (active)
O=C(CNc1ccc2ccccc2c1)N/N=C/c1cc2ccccc2nc1Cl,inhibition,[4],22.6%
C/C(=N/Nc1nc(-c2ccccc2F)nc2ccccc12)c1ccccc1O,inhibition,[4],3.91%
CCN(CC)S(=O)(=O)c1cc(NC(=O)C(C)N2CCN(c3ccccn3)CC2)ccc1C (stereo not given),inhibition,[4],18.6%
Cc1ccc(O)c(N=CC2=C(O)c3ccccc3C2=O)c1,inhibition,[4],27.3% (active)
Oc1nc(Nc2cccc(Cl)c2)sc1/C=C1\C=Nc2ccccc21,inhibition,[4],26.6% (active)
CCCC1OC23CCCCC2C(C#N)(C#N)C1(C#N)C(=N)O3 (stereo not given),inhibition,[1],19.5%
same,inhibition,[2],21%
same,inhibition,[5],20%
same,inhibition,[6],10.8%
CC(C)=CCc1cc2c(=O)c3c(O)c4c(cc3oc2c(O)c1O)OC(C)C4(C)C (stereo not given),inhibition,[4],-51.2%
N#CCN(CC#N)C(=O)C1c2ccccc2Oc2ccccc21,inhibition,[4],0.3%
COc1ccc(-c2cc(-c3ccc(C)cc3)n[nH]2)c(O)c1,inhibition,[4],37.7% (active)
O=c1nc(/C=C/c2cc([N+](=O)[O-])ccc2Cl)cc(C(F)(F)F)[nH]1,inhibition,[4],25.3%
O=C(O)CSc1cc(NS(=O)(=O)c2ccc(Cl)cc2)c2ccccc2c1O,inhibition,[4],14.2%
COc1ccc(C2CC(c3ccc(OC)c(OC)c3)=NN2S(C)(=O)=O)cc1 (stereo not given),inhibition,[4],22.9%
COc1ccc2oc(=O)c(-c3csc(Nc4cccc(O)c4)n3)cc2c1,inhibition,[4],9.36%
COCCCNc1c2c3c(cccc3[nH]c1=O)C(=O)c1ccccc1-2,inhibition,[4],133% (active)
COc1ccc(OC)c(N2C(=O)CC(Cc3ccc(C)cc3)C2=O)c1 (stereo not given),inhibition,[4],0.52%
Cc1cc(NC(=O)CSc2nc3ccccc3c(=O)n2C2CCCC2)no1,inhibition,[4],3.59%
CCn1c(=O)c2cc(C(=O)Nc3ccc(OC)cc3OC)sc2c2ccccc21,inhibition,[4],21.5%
Cc1ccc(NC(=O)CS(=O)CC(=O)Nc2ccccc2-c2ccc(C)o2)cc1 (stereo not given),inhibition,[4],2.84%
CCOC(=O)C1=C(C)Nc2ccccc2N/C1=N\S(=O)(=O)c1cccc(Cl)c1,inhibition,[4],18.7%
O=C(O)CSc1cc(NS(=O)(=O)c2ccc(Br)cc2)c2ccccc2c1O,inhibition,[4],3.78%
O=C(Nc1ccc(N2CCOCC2)cc1)Nc1ccc2nc(-c3ccco3)c(-c3ccco3)nc2c1,inhibition,[4],39.5% (active)
CC1CCCCN1S(=O)(=O)c1ccc(C(=O)Nc2ccccc2-c2nc3ccccc3[nH]2)cc1 (stereo not given),inhibition,[4],8.87%
O=C(c1ccccc1F)N1CCN(Cc2nc3sc4c(c3c(=O)[nH]2)CCCC4)CC1,inhibition,[4],19.9%
CCOc1ccc(NC(C(=O)Nc2cccc(C(C)=O)c2)c2ccccc2)cc1 (stereo not given),inhibition,[4],33.5% (active)
COc1ccc(C(=O)c2sc3nc(-c4ccccc4)ccc3c2N)cc1,inhibition,[4],11.8%
Cn1c(=O)c2c(nc(CN3CCN(C(c4ccccc4)c4ccccc4)CC3)n2CCCO)n(C)c1=O,inhibition,[4],23.8%
CCOC(=O)c1c2c3c(cccc3n(C)c1=O)C(=O)c1ccccc1-2,inhibition,[4],21%
C/C(=N\Nc1ccccc1C(=O)O)c1ccncc1,inhibition,[4],1.32%
S=C(NCc1ccccc1)NCc1cccc(CNC(=S)NCc2ccccc2)c1,inhibition,[4],3.07%
N#Cc1c(N)n(CCOC(=O)c2cccc([N+](=O)[O-])c2)c2nc3ccccc3nc12,inhibition,[4],19.5%
Cc1cc(C)c2[nH]c(O)c(N=NC(=O)c3cc4c(s3)CCCC4)c2c1,inhibition,[4],31.9% (active)
O=C(N/N=C/c1ccc(O)cc1)c1cccc(N/N=C/c2ccc(O)cc2)c1,inhibition,[4],18.8%
